YopH inh – YopH tyrosine phosphatase inhibitors, primary screen, biochemical, fluorescence Ex485/Em525; YopH tyrosine phosphatase [Yersinia enterocolitica]; 140,000 tested, 0.16% active; inhibition, % (test concentration not listed); AID 898, 2007; in the data active = inhibition above about 50%
RmlCD inh mix – RmlC and RmlD coupled enzyme inhibitors, primary screen, biochemical, 384-well, compound mixtures, retest. inhibition, % at 5.5 µM. RmlC/RmlD coupled enzyme inhibition, 384-well mixture HTS. 110,000 tested, 0.39% active. AID 1532, 2009; in the data active = inhibition above about 30%, passing the limit was not always enough
RmlCD fluor art – counter-screen for RmlC/RmlD inhibitors: fluorescence artifact, dose response, artefact control, biochemical; RmlC/RmlD assay fluorescence artifact counter-screen; shares compounds with RmlCD inh mix; 360 tested, 96% active; calls only; call rule not given here;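 also: compound alone with no enzyme and no substrates present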
Hits are given with their value; – = inactive; · = no result shown; + = active, no number. Only some compounds are listed: those with a hit (about 0.41% of all), similar ones and a draw of the others.

SMILES | YopH inh | RmlCD inh mix | RmlCD fluor art
COc1ccccc1Nc1ccc(S(=O)(=O)N2CCCCC2)cc1[N+](=O)[O-] | – | · | ·
CCc1c(C)c2cc(Cl)c(O)c(CN(C)C)c2oc1=O | – | 82 | +
COc1cc(NC(=O)c2cccs2)c(C(=O)OCC(=O)NC(C)c2ccccc2)cc1OC (centres undefined) | – | – | ·
CC1(c2nnc(Cc3ccccc3)o2)CC(c2cccnc2)=NO1 (centres undefined) | · | – | ·
Cc1[nH]n(-c2ccccc2)c(=O)c1C=Nc1cnc2ccccc2c1 | – | 44 | +
C=CCNc1oc(-c2cccs2)nc1C#N | – | 108 | +
COC1=C(c2ccccc2)C(=O)c2ccccc2C1=O | – | · | ·
Cc1cccc(-n2c(=O)c(C#N)cc3c(=O)n4ccccc4nc32)c1 | – | 83 | +
O=C(NC1CC1)C1=C[C@@H](C2CC2)C[C@@H](OCc2ccc(CO)cc2)O1 | · | – | ·
Cc1cc(=O)oc2cc(OCCCN3C(=O)c4ccccc4C3=O)ccc12 | – | · | ·
COC(=O)c1cc(Cl)c(NC(=O)/C=C/c2ccc(Cl)cc2Cl)cc1OC | – | 62 | +
COc1ccc(NC(=S)NN(C)C(=S)Nc2ccc(OC)cc2)cc1 | – | · | ·
O=C1c2ccccc2-c2ccc(C(=O)N3CCOCC3)cc21 | – | – | ·
CC1CN(S(=O)(=O)c2ccc(C(=O)Nc3ccc(S(=O)(=O)Nc4ncccn4)cc3)cc2)CC(C)O1 (centres undefined) | – | · | ·
Cc1cc(=O)oc2cc(OC(=O)CCN3C(=O)c4ccccc4C3=O)ccc12 | – | · | +
CCOC(=O)c1ccc(-c2ccc(CO)o2)cc1 | – | 62 | +
COCCCn1c2nc3ccccc3nc2c2c(=O)n(Cc3ccc(Cl)cc3)cnc21 | – | – | ·
CC(C)NC(=S)N/N=C1\CCCCC1C1CCCCC1 (centres undefined) | – | – | ·
CC1=C(C#N)C(c2ccc(O)cc2)C2=C(CC(C)(C)CC2=O)N1 (centres undefined) | – | · | ·
O=C(CSc1ncn[nH]1)c1ccc2c(c1)OCCO2 | – | – | ·
Cc1c(CCC(=O)O)c(=O)oc2cc3occ(-c4ccc(F)cc4)c3cc12 | – | – | ·
Cc1ccc(-n2c(=O)c(C#N)cc3c(=O)n4ccccc4nc32)cc1 | – | · | ·
On1c(-c2ccccc2)nc2ccc(Cl)cc21 | – | – | ·
O=C1C=C(NCc2ccc(Cl)cc2)CCC1 | – | · | ·
Nc1cc(C(F)(F)F)cc2c1SCC(=O)N2 | – | · | ·
SMILES | YopH inh | RmlCD inh mix | RmlCD fluor art
COC(=O)c1ccc2c(c1)C(C)(C)C(/C=C/c1ccc(OC)c(OC)c1OC)=[N+]2C | – | 45 | +
Nc1ccc2c(c1)Cc1ccccc1-2 | – | · | ·
CSc1nsc(/C=C/Nc2cccc(Cl)c2)c1C#N | – | – | ·
CCN(CC)Cc1c(O)c(Cl)cc2c3c(c(=O)oc12)CCCC3 | – | · | ·
Cc1cc(C(F)(F)F)c(C#N)c(=O)[nH]1 | – | 32 | +
CCOc1ccc(-c2nc(C#N)c(NCC3CCCO3)o2)cc1 (centres undefined) | – | – | ·
Cc1cc(C)cc(SCc2noc(C(=O)NCCCN3CCOCC3)c2C(=O)NCCCN2CCOCC2)c1 | · | – | ·
Cc1cccn2c(=O)c3cc(C#N)c(=O)n(-c4c(C)n(C)n(-c5ccccc5)c4=O)c3nc12 | – | – | ·
COC(=O)c1c(C#N)c(N)nc2c1CCC2 | – | 67 | +
N#Cc1c(N)n(CCNC(=O)c2cccs2)c2nc3ccccc3nc12 | 54 | 37 | +
CN1C(=O)N(C)C2(c3ccccc3)NC(=O)NC12c1ccccc1 (centres undefined) | – | – | ·
CCN1C(=O)N(c2cccc3ccccc23)C(C)=CC1(C)C | – | – | ·
O=C(Nc1nc(NC(=O)c2ccco2)n(-c2ccccc2)n1)c1ccccc1 | – | 138 | +
CC(C)CC(=O)NCCCCc1ccccc1 | – | · | ·
O=C(C1=C(c2ccccc2)C(=O)c2ccccc2C1=O)c1ccccc1 | – | · | ·
Cc1ccc(NC2=C(Cl)C(=O)c3ccccc3C2=O)cc1 | – | · | ·
CCCc1cc(=O)n2c([nH]c3ccccc32)c1C#N | – | 39 | +
CCCCn1c(N)c(Sc2ccccc2)c(=O)[nH]c1=O | – | – | ·
CCc1ccc(OCC(=O)N(C)C2CCS(=O)(=O)C2)cc1 (centres undefined) | – | – | ·
COC(=O)COc1ccc(/C=N/NC(=O)c2ccc(N(Cc3ccccc3)S(C)(=O)=O)cc2)cc1 | – | · | ·
CCOc1cc(CNc2ccc(S(N)(=O)=O)cc2)cc(Cl)c1OC | – | · | ·
FC(F)(F)c1ccc(C2[C@H]3CN(CC4CCCCC4)[C@H](c4ccccc4)C34CC2(c2cccnc2)C4)cc1 (some centres undefined) | · | – | ·
NC(=O)c1ccccc1Nc1nc(NCCO)nc(N2CCCC2)n1 | · | – | ·
Cc1cc(-n2c(=O)c(C#N)cc3c(=O)n4cccc(C)c4nc32)no1 | – | 47 | +
Cc1ccc(CN2C(=O)[C@H]3Cc4c([nH]c5ccccc45)C(C)(C)N3C2=O)cc1 | · | – | ·
SMILES | YopH inh | RmlCD inh mix | RmlCD fluor art
CN(C)CCNC(=O)c1cc2c(s1)-c1ccccc1OC2 | – | 161 | +
N#Cc1c(C(F)(F)F)cc(-c2ccc(Cl)cc2)[nH]c1=O | – | – | ·
Oc1ccccc1/C=N/c1c(-c2ccco2)nc2ccccn12 | – | 39 | +
COc1ccc(/C=N/NC(=S)NC2CCS(=O)(=O)C2)cc1 (centres undefined) | – | · | ·
Cc1c(CCCC(=O)O)sc(N)c1C(=O)c1cccc(C(F)(F)F)c1 | · | – | ·
CC1=CC(=O)c2c(O)ccc(O)c2C1=O | · | – | ·
CN(C)CCNc1oc(-c2ccccc2F)nc1C#N | – | 46 | +
C/C(=N/OCC(=O)NCCCCCCNC(=O)CO/N=C(/C)c1cccs1)c1cccs1 | – | · | ·
CCOC(=O)N1CCC(NC(=O)c2ccc3c(c2)N(Cc2ccc(C)cc2)CCS3)CC1 | – | – | ·
COc1ccc(NC(=O)COc2ccc(C(=O)NC3CCCc4ccccc43)cc2OC)cc1 (centres undefined) | – | · | ·
CCOc1ccc(Nc2oc(-c3cccc(Cl)c3)nc2C#N)cc1 | – | 36 | +
COc1cc(NC(=O)c2cccs2)c(C(=O)OCC(=O)NCc2ccccc2)cc1OC | – | 45 | +
Cc1c(CCC(=O)O)c(=O)oc2cc(O)ccc12 | – | 128 | +
COc1cc(/C=N/NC(=O)c2ccc(O)cc2)ccc1Oc1ccc([N+](=O)[O-])cn1 | – | · | ·
COc1ccc(-c2c(C#N)c(N)nc3c2CCCCCC3)cc1OC | – | · | ·
CC(=O)NC1=C(NC2CCS(=O)(=O)C2)C(=O)c2ccccc2C1=O (centres undefined) | – | · | ·
CC1=C(C#N)C(c2cccnc2)C2=C(CC(C)(C)CC2=O)N1 (centres undefined) | – | 59 | +
CC1(C)Cc2nc(NCCCO)c(C#N)cc2CO1 | – | 44 | +
COc1ccc(-c2oc3ncn4nc(COc5ccccc5)nc4c3c2-c2ccc(OC)cc2)cc1 | – | 117 | +
O=C(NCc1cccc(Br)c1)C1CC(c2ccc(C(F)(F)F)cc2)=NO1 (centres undefined) | · | – | ·
COc1ccc(C#Cc2c(-c3ccc(OC)cc3)oc3ccc(-c4ccc(OC)cc4)cc23)cc1 | · | + | +
CCc1c(C)c2cc(Cl)c(O)c(CN(CC)CC)c2oc1=O | – | 106 | +
CCOc1ccc(Nc2oc(-c3ccco3)nc2C#N)cc1 | – | – | ·
CCn1nnnc1-c1ccc(OC)c(S(=O)(=O)Nc2ccc(C(=O)OC)cc2)c1 | – | – | ·
